# Only some compounds are listed: those with a hit (about 0.93% of all), similar ones and a draw of the others.
# PKM2 act: PKM2 (human) enzyme activation. P14618. purified PKM2, Kinase-Glo ATP luminescence, activation; response scale: 0% is enzyme alone, no compound. Potency, µM (series often up to 57.5 µM), for inactives: top-dose activation, actives largely listed as activators. 260,000 compounds, 0.34% hits; also: potency is read from the fitted curve at half-maximal effect; % is scaled to controls: 0 for no effect and ±100 for the full control effect; nearly all actives have a fitted effect of over 55% in size
# Target sequence (P14618 whole entry, looked up): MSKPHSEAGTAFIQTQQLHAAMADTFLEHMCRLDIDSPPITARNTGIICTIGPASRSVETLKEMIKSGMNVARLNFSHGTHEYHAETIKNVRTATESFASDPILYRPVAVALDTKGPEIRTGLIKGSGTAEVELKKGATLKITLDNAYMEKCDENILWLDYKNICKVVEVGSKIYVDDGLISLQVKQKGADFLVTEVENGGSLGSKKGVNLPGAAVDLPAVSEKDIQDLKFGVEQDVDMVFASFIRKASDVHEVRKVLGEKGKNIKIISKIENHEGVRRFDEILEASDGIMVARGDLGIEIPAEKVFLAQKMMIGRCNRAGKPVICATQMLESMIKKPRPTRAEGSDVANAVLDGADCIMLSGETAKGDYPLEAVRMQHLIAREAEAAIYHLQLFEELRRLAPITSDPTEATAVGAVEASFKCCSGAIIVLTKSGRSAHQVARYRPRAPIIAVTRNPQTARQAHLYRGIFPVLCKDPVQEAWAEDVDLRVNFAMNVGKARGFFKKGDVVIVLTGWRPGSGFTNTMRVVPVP
#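 Purified hPK-M2 (>95%) run at intermediate activity with 0.1 mM ADP and 0.5 mM PEP in 50 mM imidazole pH 7.2, KCl, MgCl2; 1 h room temperature. ATP formed read by Kinase-Glo luminescence; normalized to uninhibited and no-enzyme controls.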
# CtBP-E1A inh: CtBP/E1A binding inhibition; AlphaScreen GST-E1A/His-CtBP binding, 1536-well; stronger effect = lower value; activity change, % (test concentration not listed); 340,000 compounds, 0.49% hits; in the data active = activity change below about -65%; inconclusive = mostly about -30% to -63%; also: % is scaled to controls: 0 for no effect and ±100 for the full control effect
#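 Steps: dispense buffer (Tris pH 8.0, NaCl 300 mM, TCEP 1 mM, BSA, Tween 20); add 5X protein mix (GST-E1A, His-CtBP, 125 nM each); pin 23 nL compound; 2 h at 37 °C, dark; add 5X beads (50 ug/mL); 1 h; read.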
# MBNL1-CUG inh: inhibitors of human MBNL1 binding to CUG repeat RNA; Q9NR56; TR-FRET MBNL1-His/biotin-(CUG)12 binding, 665/545 ratio; Potency, µM (highest dose often 57.5 µM), for inactives: at the highest dose activity change, negative = inhibition, most hits filed as inhibitors; 280,000 compounds, 0.036% hits; AID 2675; active = well fitted inhibition curve with a large enough effect in the signal ratio, with a control signal flat, not every such curve was filed as active; inconclusive = small, poorly fitted or top-dose-only effect, or effect the other way, or a change in a side signal; inactive = no such curve, though single readings can be large or run the other way; the % refers to the signal ratio; also: potency is read from the fitted curve at half-maximal effect; % is scaled to controls: 0 for no effect and ±100 for the full control effect
#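 TR-FRET readout: Ex 340 nm, 665/545 nm emission ratio, normalized to buffer-only (basal) and MBNL1-(CUG)12 controls. Complex of MBNL1-His with Biotin-(CUG)12, compounds 92 nM–58 uM, incubated 60 min at room temperature.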
# Six1-Eya2 inh: inhibitors of human Six1/Eya2 interaction; activity change, % (test concentration not listed); 360,000 compounds, 0.56% hits; AID 651725; Q15475+O00167; AlphaScreen GST-Six1/His-Eya2 binding, biochemical; stronger effect = lower value; in the data active = activity change below about -65%; inconclusive = mostly about -30% to -63%; also: % is scaled to controls: 0 for no effect and ±100 for the full control effect
#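 Homogeneous AlphaScreen proximity assay pairing GST-Six1 with His-tagged Eya2 (added as 5X mix: 250 nM and 500 nM) in 50 mM Tris pH 8.0, 300 mM NaCl, 1 mM TCEP. Glutathione donor and nickel acceptor beads; 1 h, 37 °C, dark.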
# MBNL1 TRFRET: MBNL1-poly(CUG) RNA binding inhibition confirmed. shares compounds with MBNL1-CUG inh. 140 compounds, 50% hits. Potency, µM (series often up to 57.6 µM), for the others: at the top dose activity change, negative = inhibition, actives largely listed as inhibitors. AID 493199. TR-FRET MBNL1-His / biotin-(CUG)12 binding, 60 min
# MBNL1 AlphaScrn: MBNL1-CUG RNA binding inhibition, AlphaScreen validation. shares compounds with MBNL1-CUG inh. AlphaScreen MBNL1-His / biotin-(CUG)12 binding. Potency, µM (highest dose often 57.7 µM), for the others: at the top dose activity, negative = inhibition, actives largely listed as inhibitors. 140 compounds, 30% hits. AID 493205
# MBNL1 HTRF CS: counter-screen for MBNL1-poly(CUG) RNA binding inhibitors; shares compounds with MBNL1-CUG inh; 120 compounds, 20% hits; Potency, µM (top dose mostly 57.6 µM), for inactives: at the highest dose activity, negative = inhibition, usual class: inhibitors; His-Menin/biotin-MLL peptide TR-FRET counterscreen
# * marks the source's active call; other numbers are inactive results; ? = inconclusive; . = not tested or not shown; [ ] = remark or other dose. Unless noted, calls follow the shape of the dose curve; as a rule, active = well fitted curve in the direction sought with a large enough effect; inconclusive = small, poorly fitted or top-dose-only effect, or another doubt; inactive = no such curve, though single readings can be large; an effect the other way counts as inactive or inconclusive.
SMILES,PKM2 act,CtBP-E1A inh,MBNL1-CUG inh,Six1-Eya2 inh,MBNL1 TRFRET,MBNL1 AlphaScrn,MBNL1 HTRF CS
CS(=O)(=O)N1CCN(C(=O)c2ccc3c(c2)OCCO3)CC1,9%,2,-4%,2,.,.,.
Cc1ccc(S(=O)(=O)N2CCN(S(=O)(=O)c3ccc4c(c3)OCCO4)CC2)cc1,?,3,6%,6,.,.,.
O=C(c1ccco1)N1CCN(C(=O)c2cc(-c3ccccc3)nc3ccccc23)CC1,?,-14,-5%,-9,.,.,.
CCOC(=O)C1(CCOc2ccccc2)CCN(Cc2ccncc2)CC1,-10%,-1,-7%,-3,.,.,.
COc1ccc(N2CCN(CC(=O)Nc3ccc(-n4cnnn4)cc3)CC2)cc1,-1%,6,-7%,1,-1%,?,2%
CC(=O)Oc1ccccc1Cn1c(C)c(C(=O)NCc2cccc([N+](=O)[O-])c2)sc1=O,.,-29,.,?,.,.,.
O=C(OCC1OC(OC(=O)c2cc(O)c(O)c(OC(=O)c3cc(O)c(O)c(O)c3)c2)[C@@H](OC(=O)c2cc(O)c(O)c(OC(=O)c3cc(O)c(O)c(O)c3)c2)C(OC(=O)c2cc(O)c(O)c(OC(=O)c3cc(O)c(O)c(O)c3)c2)C1OC(=O)c1cc(O)c(O)c(OC(=O)c2cc(O)c(O)c(O)c2)c1)c1cc(O)c(O)c(OC(=O)c2cc(O)c(O)c(O)c2)c1 (some centres not stated),.,.,.,.,0.41µM*,0.029µM*,.
COc1ccc(-c2nc3c(c4c2C[C@H](c2ccccc2)OC4)CN(S(=O)(=O)c2ccc(Cl)c4nonc24)CC3)c(C)c1,-1%[11.5 µM],.,.,.,.,.,.
CC(=O)Nc1ccc(NC(=O)c2cc(-c3cc(C)c(C)cc3O)n[nH]2)cc1,.,?,10µM*,-24,?,41µM*,-2%
COCCNC(=O)C(c1cccs1)N(C(=O)Cn1nnc2ccccc21)c1ccc(OC)cc1 (configuration not stated),27%,-2,28µM*,8,-4%,-11%,2%
Cc1ccc(S(=O)(=O)Oc2ccccc2/C=N/N=C(N)N)cc1,-12%,0,18µM*,-14,16µM*,-27%,?
O=C(O)[C@@H](c1ccccc1)N1Cc2ccccc2C1=O,-18%,-12,40µM*,4,26µM*,21µM*,-3%
O=C(NC1(O)C(=O)c2ccccc2C1=O)c1ccccc1,10%,-4,.,1,21µM*,13µM*,1%
O=CNc1cc(-c2ccoc2)cn2c(-c3ccc(F)cc3)cnc12,.,-25,.,-11,.,.,.
O=C(Cn1ncc2c3ccccc3n(Cc3ccccc3F)c2c1=O)N1CCN(c2ccccn2)CC1,1%,-5,11%,0,.,.,.
COC(=O)C1=C(C(=O)OC)[C@@H]2N(C)c3ccccc3[C@@]23C[C@@H](C(=O)OC)N(S(=O)(=O)c2ccc(OC)cc2)C3=N1,-1%[11.5 µM],.,.,.,.,.,.
C/C1=C2N=C(/C=C3N=C(/C(C)=C4\[N-]C(C)(C5N=C1C(C)(CCC(=O)NCC(C)OP(=O)([O-])O[C@H]1C(O)C(n6cnc7cc(C)c(C)cc76)O[C@@H]1CO)C5CC(N)=O)C(C)(CC(N)=O)C4CCC(N)=O)C(C)(CC(N)=O)C\3CCC(N)=O)C(C)(C)C/2CCC(N)=O.[CH2-]C1OC(n2cnc3c(N)ncnc32)C(O)C1O.[Co] (some centres not stated),.,.,.,.,0.12µM*,5.2µM*,.
CC(C)CC1C(=O)N(Cc2cn(CC3CCCCC3)nn2)CCS(=O)(=O)N1Cc1ccc(-c2ccncc2)cc1 (configuration not stated),.,-1,.,6,.,.,.
CCc1nc2c(OCCc3cccc(OC)c3)cccn2c1N(C=O)Cc1ccccc1,.,-6,.,-13,.,.,.
OC(COc1ccccc1CNCc1cccnc1)CN1CCc2ccccc2C1 (configuration not stated),?,.,13µM*,-1,16µM*,?,?
CCCc1nc(NCc2ccccn2)c2nnn(Cc3ccccc3F)c2n1,4%,-23,4%,7,.,.,.
CCOC(=O)CCCCC(=O)c1[nH]c(=O)[nH]c1CSc1nc(C)cc(C)n1,-37%,-2,32µM*,-6,26µM*,4.1µM*,-22%
